This is part of a sample that, as a whole, favours compounds with a hit. Of some 83,000 tested, about 20% had one in any assay.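 Results are percent growth after 48 hours of single-concentration exposure. 100 means growth as in untreated cells, lower positive values show inhibition; negative values down to -100 show cell death.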 Calls of active or inactive are those of the source. The calls were made as follows: active = growth percent below 10; inactive = the rest.

The assay concerns UO-31 renal. The assay is described as follows: NCI-60 one-dose screen, 48 h (100 = growth as untreated, 0 = no growth, -100 = all killed). Conditions: 10 µM unless noted.
As to `O=C1OC(Cc2ccccc2)C1c1ccccc1` (stereo not drawn), the growth is 89% (inactive).

As to `O=C1Nc2cc(-c3ccc(NC(=O)c4ccccc4)cc3)ccc2/C1=C/c1ccc[nH]1`, the growth is 71.6% (inactive).

Turning to `O=C(N/N=C/c1cc2ccccc2n2nnnc12)Nc1ccccc1`, the growth is 94.1% (inactive).

Take `O=C1c2ccc3c4c(ccc(c24)C(=O)N1CCCNCc1ccccc1)C(=O)N(CCCNCc1ccccc1)C3=O`: the growth is -48.6% (active).

With `C=C1C(=O)O[C@H]2[C@H]1CC/C(COC(=O)NCCc1c[nH]c3ccc(OC)cc13)=C\CC[C@@]1(C)O[C@@H]21`, the growth is -99.3% (active).

For `CCOc1ccc(Nc2nc(-c3ccc4c(c3)NC(=O)CO4)cs2)cc1`, the growth is 63.7% (inactive).

In the case of `COc1ccc(C(=O)c2cc(C)c(OC)c(C)c2)c(OC)c1OC(=O)C(Cl)Cl`, the growth is 35.3% (inactive).

For `CN(C)c1ccc(Nc2c3ccccc3nc3cc(NC(=O)CCN4CCCC4)ccc23)cc1`, the growth is -53.1% (active).

In the case of `Cc1nc(N)nc(N[C@@H](C)c2nc3cccc(NCc4ccc(C(=O)NO)cc4)c3c(=O)n2-c2ccccc2)n1`, the growth is 68.4% (inactive).

Take `COc1ccc(C/C(=C(\C)c2ccc(OCCN3CCCC3)cc2)c2ccc(OCCN3CCCC3)cc2)cc1`: the growth is 53.4% (inactive).

`NC(=NCCCOc1ccc(F)cc1)Nc1ccc(Cl)cc1`: the growth is 49.1% (inactive).

For `CCCOC(=O)N[C@H]1CCc2c(Cl)c(OC)c(OC)c(OC)c2-c2ccc(SC)c(=O)cc21`, the growth was 23.1% (inactive).

For `N#Cc1c(NC(=O)NCc2ccccc2)sc2c1CCCC2`, the growth was 47.2% (inactive).

Regarding `NCCCCCCNc1cc(-c2cccc(OC(F)(F)F)c2)nc2ccc(N3CCCC3)cc12`, the growth is -91.5% (active).

In the case of `C[C@H]1[C@H](C)CC[C@]2(C(=O)NCC#CCN3CCN(C)CC3)CC[C@]3(C)C(=CC[C@@H]4[C@@]5(C)Cc6c([nH]c7ccccc67)C(C)(C)[C@@H]5CC[C@]43C)[C@H]12`, the growth is 67.6% (inactive).

Turning to `N#Cc1c(NCc2ccccc2I)sc2c1CCCCC2`, the growth was 79.7% (inactive).

For the compound `CN1C(=O)NC(c2ccc3c(c2)OCO3)C=C1c1ccccc1` (stereo not drawn), the growth was 64.7% (inactive).

As for `COc1cc(/C=C\C(=O)O)ccc1OCc1ccccc1`, the growth is 81.4% (inactive).

Regarding `CCN(CC)c1ccc(/C=N/NC(=O)CSc2nc3ccccc3c(=O)n2Cc2ccc(S(N)(=O)=O)cc2)c(O)c1`, the growth is 45.9% (inactive).

As for `Cc1ccc(S(=O)(=O)NNC(=O)/C(=C\c2ccc(Cl)cc2)c2nc3ccccc3s2)cc1`, the growth is 75.1% (inactive).

With `CCOC(=O)[C@@H]1CCCN(S(=O)(=O)c2ccc(S(=O)(=O)N(CC)CC)c(F)c2)C1`, the growth is 69% (inactive).

Turning to `Cc1ccc(CNc2c3ccccc3nc3cc(NC(=O)CCN4CCCC4)ccc23)cc1`, the growth was 3.83% (active).

Consider `COc1ccc(CC(C)=C(c2ccc(OCCN3CCCCCC3)cc2)c2ccc(OCCN3CCCCCC3)cc2)cc1`, for which the growth is -98.8% (active).

Take `CCCCNC(=O)Oc1ccc(/C(=C(\C)c2ccccc2)c2ccc(OCCN3CCCCC3)cc2)cc1`: the growth is 40.4% (inactive).

Regarding `Cn1c2ccccc2c2c3c(c4c5ccccc5n(C)c4c21)C(=O)OC3`, the growth is 61% (inactive).

For `CNC(=O)c1cc(Cn2nc(C)c(NC(=O)Nc3ccc(Cl)c(C(F)(F)F)c3)c2C)ccn1`, the growth is 90.5% (inactive).

`O=C(Nc1ccc(NC(=O)c2cc(=O)[nH]c3ccccc23)cc1)Nc1cccc(Cl)c1`: the growth was 65.3% (inactive).

Consider `COc1ccc(C(=O)CSc2nc(-c3cc(OC)ccc3OC)cc(-c3ccc(Cl)cc3)c2C#N)cc1`, for which the growth was 45.9% (inactive).

Turning to `Cc1cc(C)c(S(=O)(=O)Oc2ccccc2[N+](=O)[O-])c(C)c1`, the growth was 22.8% (inactive).

As for `O=C(CCN1CCCC1)Nc1ccc2c(NCc3ccccc3)c3ccccc3nc2c1`, the growth was 1.35% (active).

On to `CCN(CC)c1ccc(/C=N/NC(=O)CSc2nc3ccccc3c(=O)n2CCc2ccc(S(N)(=O)=O)cc2)c(O)c1`, for which the growth was 28.2% (inactive).

`O=C(CSc1nc2sc3c(c2c(=O)n1-c1ccc(Cl)cc1)CCCC3)Nc1nc(-c2cccc(Br)c2)cs1`: the growth is 74.6% (inactive).

In the case of `COc1ccc(C(C)=O)c(OC)c1`, the growth was 97.4% (inactive).

`COc1cccc(-c2nc3occn3c2-c2ccnc(NCCCNS(=O)(=O)c3ccc(C(F)(F)F)cc3)n2)c1`: the growth is 71.5% (inactive).

Consider `C=C1C(=O)O[C@H]2[C@H]1CC/C(C(=O)NCCCCCNC(=O)/C1=C/CC[C@@]3(C)O[C@H]3[C@H]3OC(=O)C(=C)[C@@H]3CC1)=C\CC[C@@]1(C)O[C@@H]21`, for which the growth was 92.6% (inactive).

For `C=C1C(=O)O[C@H]2[C@H]1CC/C(COC(=O)NCc1c[nH]c3ccc(F)cc13)=C\CC[C@@]1(C)O[C@@H]21`, the growth was -99.5% (active).

For `Cc1cc2nc3c4cccc(O)c4n(CCN(C)C)c3nc2cc1C`, the growth was 6.09% (active).

On to `O=C(Cc1ccccc1)NNc1nc(Cl)nc(N2CCN(C(c3ccccc3)c3ccccc3)CC2)n1`, for which the growth was 96.7% (inactive).

Values taken from PubChem BioAssay (NCI).
